Assay results reported in PubChem BioAssay (Tox21).
Records with an inconclusive call do not appear. Where a call stands in place of a potency, no number is given. Calls of active or inactive are those of the source. The call rests on the fitted dose curve; in most records, active means well fitted activation curve with a large enough effect in the repeat runs; inconclusive means weak or mixed curves; inactive means no such curve, though single readings can be large or run the other way.

experiment: qHTS assay for small molecules that induce genotoxicity in human embryonic kidney cells expressing luciferase-tagged ATAD5 (AID 651632); settings: HEK293T ATAD5-luciferase induction, 16 h; series mostly up to 83.3 µM; further: nearly all actives have a fitted effect of over 15% in size
Outline: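 HEK293T cells carrying luciferase-tagged ATAD5 were given compound or DMSO vehicle and incubated 16 hr at 37C, 5% CO2. Luciferase activity was read after 30 min at room temperature with Amplite; a rise signals genotoxic stress.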
Potency means the concentration at half of the fitted maximal effect.

SMILES	Potency
O=C1C(=O)c2ccccc2C(O)=C1C1CCC(c2ccc(Cl)cc2)CC1 (centres undefined)	inactive
COc1ccccc1N1CCN(CC(O)COc2cccc3ccccc23)CC1 (centres undefined)	inactive
CN1CC(=O)N2[C@H](c3ccc4c(c3)OCO4)c3[nH]c4ccccc4c3C[C@@H]2C1=O	inactive
N#CCCN(CCO)CCO	inactive
CCOC(=O)C1=C(C)NC(C)=C(C(=O)OC)C1c1cccc(Cl)c1Cl (centres undefined)	inactive
O=[N+]([O-])c1ccc(O/N=C/c2cc(Br)c(O)c(Br)c2)c([N+](=O)[O-])c1	inactive
C/C=C/C=C/C=O	inactive
O=c1cc(-c2ccccc2)oc2ccc3ccccc3c12	77 nM (active)
Nc1nc2ccc([N+](=O)[O-])cc2s1	inactive
CCC(C)COC(C)=O (centres undefined)	inactive
CCOC(=O)OC(C)OC(=O)[C@@H]1N2C(=O)[C@@H](NC(=O)[C@H](N)c3ccccc3)[C@H]2SC1(C)C (some centres undefined)	inactive
Brc1cc(Br)c(Oc2cc(Br)c(Br)cc2Br)cc1Br	inactive
C[C@@H]1CN(CCCn2c3ccccc3c3ccccc32)C[C@H](C)N1	inactive
O=C1Cc2ccccc2N1c1c(Cl)cccc1Cl	inactive
Cc1cc(=O)c2c(O)c3c(O)cc(=O)c4c3c3c(cc(O)c1c23)C(C)(C)C=4O	inactive
CCCCC(CC)COP(=O)(O)O (centres undefined)	inactive
c1ccc2sc(SN(C3CCCCC3)C3CCCCC3)nc2c1	inactive
CCCCCCCCOc1ccc(C(=O)O)cc1	inactive
C[C@H]1c2cccc(O)c2C(O)=C2C(=O)[C@]3(O)C(O)=C(C(N)=O)C(=O)[C@@H](N(C)C)[C@@H]3[C@@H](O)[C@@H]21	inactive
